Assay outcomes deposited in PubChem BioAssay by Buhrlage Lab, Dana-Farber Cancer Institute and Novartis Institutes for BioMedical Research (Cambridge, Mass).
The list is not random: actives were taken first. Their share in the collection is about 14%.
USP30 inh: inhibitors of human USP30 deubiquitinase; hit rate 5.3% among 47,000; inhibition, % at 25 µM; Q70CQ3; purified USP30, Ub-rhodamine cleavage fluorescence; AID 1645860
USP28 inh: human USP28 deubiquitinase inhibition; purified USP28, Ub-rhodamine cleavage fluorescence, 30 min; AID 1645857; hit rate 3% among 47,000; inhibition, % at 25 µM
Target sequence (Q96RU2 whole entry, looked up): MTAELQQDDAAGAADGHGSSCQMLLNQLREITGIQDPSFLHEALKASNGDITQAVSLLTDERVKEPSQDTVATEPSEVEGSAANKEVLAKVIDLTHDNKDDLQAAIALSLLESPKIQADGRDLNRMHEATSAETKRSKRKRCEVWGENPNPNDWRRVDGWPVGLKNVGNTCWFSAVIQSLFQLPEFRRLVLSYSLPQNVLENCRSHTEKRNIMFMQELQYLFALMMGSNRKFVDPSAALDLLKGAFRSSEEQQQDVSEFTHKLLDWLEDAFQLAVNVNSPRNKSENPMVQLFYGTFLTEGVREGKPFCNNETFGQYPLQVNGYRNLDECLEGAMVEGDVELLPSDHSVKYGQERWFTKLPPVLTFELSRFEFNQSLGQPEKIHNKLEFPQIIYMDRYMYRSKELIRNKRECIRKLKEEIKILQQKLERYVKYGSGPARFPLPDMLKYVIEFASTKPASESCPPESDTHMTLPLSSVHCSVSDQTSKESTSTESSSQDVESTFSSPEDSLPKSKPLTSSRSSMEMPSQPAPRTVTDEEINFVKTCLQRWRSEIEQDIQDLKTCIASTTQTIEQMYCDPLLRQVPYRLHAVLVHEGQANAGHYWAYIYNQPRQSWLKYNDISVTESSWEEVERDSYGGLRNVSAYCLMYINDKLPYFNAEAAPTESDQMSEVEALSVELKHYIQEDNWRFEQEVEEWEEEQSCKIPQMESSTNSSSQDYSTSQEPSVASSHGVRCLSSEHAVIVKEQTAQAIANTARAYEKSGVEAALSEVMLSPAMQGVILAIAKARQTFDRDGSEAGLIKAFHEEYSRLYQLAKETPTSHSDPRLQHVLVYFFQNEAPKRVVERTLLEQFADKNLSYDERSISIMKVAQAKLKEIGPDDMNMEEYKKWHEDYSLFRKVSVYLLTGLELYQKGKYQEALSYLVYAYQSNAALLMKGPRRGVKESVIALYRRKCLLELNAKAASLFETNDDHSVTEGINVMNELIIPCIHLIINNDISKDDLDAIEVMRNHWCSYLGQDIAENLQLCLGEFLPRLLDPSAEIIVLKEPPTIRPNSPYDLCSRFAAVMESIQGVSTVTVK
USP8 inh: human USP8 deubiquitinase inhibition; P40818; purified USP8, Ub-rhodamine cleavage fluorescence, 30 min; inhibition, % at 20 µM; hit rate 4.2% among 47,000; AID 1645853
USP17 block: inhibitors of human USP17 deubiquitinase | inhibition, % at 50 µM | purified USP17, Ub-rhodamine cleavage fluorescence, 3 h | hit rate 6.5% among 47,000
Numbers without * were called inactive; i = inactive; x = not tested or not shown. Cut-off read from the data, not from the text of the source: active = inhibition above about 30%; inactive = the rest.

SMILES	USP30 inh	USP28 inh	USP8 inh	USP17 block
COc1cc2[nH]c(=O)n(CCCC(=O)N3CCC(C(N)=O)(N4CCCCC4)CC3)c(=O)c2cc1OC	13	3	9	-1
CCC(C)[C@H](NC(=O)N1CCn2c1nc1ccccc12)C(=O)NCCC1=CCCCC1 (stereo not given in full)	-25	-16	0	36*
N#Cc1ccc(Oc2nc(F)c(Cl)c3c2N(CC2CCCO2)CCS3(=O)=O)cc1 (stereo not given)	4	9	71*	47*
O=C(NCc1ccccc1Cl)C1=Cc2ccccc2OC1	15	22	1	6
O=C(CCCCn1c(=O)[nH]c2ccccc2c1=O)Nc1cccc(Cl)c1	20	8	81*	80*
COC(=O)c1cc2c(ccn2C)n1CC(=O)N(C1CCCCC1)C1CCCCC1	-301	-80	49*	-29
CCn1c(=O)c(=O)[nH]c2cc(C(=O)Nc3cccc(-c4csc(C)n4)c3)ccc21	-14	75*	18	58*
COc1ccc(-c2nc(CNS(=O)(=O)c3ccc(OC)cc3)cs2)cc1	0	19	-2	49*
O=C(NCCc1cccnc1)c1nc(-c2cn(-c3nccs3)cn2)n2ccccc12	-108	-5	-16	45*
Cn1nnc2ccc(-c3noc(Cc4cccc(F)c4)n3)cc21	-11	0	-10	-4
O=C(Oc1ccc(-c2ccccc2)c(F)c1)c1ccco1	-21	1	5	6
O=C(O)C1CCN(c2ncnc3c2oc2ccccc23)CC1	x	x	4	13
Cc1cc(F)ccc1NC(=O)Cn1c(C)cc(C)c1-c1nc(C2CC2)no1	-7	4	0	48*
CN1C(=O)COc2cc(-c3noc(C(=O)NCCc4ccccc4)n3)ccc21	15	13	29	9
FC(F)(F)c1cccc(Sc2cnc3ccccc3n2)c1	-18	0	0	-10
COc1cccc2cc(C(=O)Nc3nc4c(s3)COCC4)oc12	-8	7	-23	3
O=C(CN1C(=O)C2CCCCN2c2ccc(C(=O)N3CCCC3)cc21)N1CCCC1 (stereo not given)	-102	-27	4	-23
COc1cccc(NC(=O)Cc2sc(Nc3cc(C)cc(C)c3)nc2O)c1	0	4	22	62*
Cc1ccccc1NC(=O)COC(=O)[C@@H]1CCCN1S(=O)(=O)c1ccc(Cl)cc1	3	-1	13	4
c1ccc2c(c1)ccc1nnc(-c3ccc4c(c3)OCO4)n12	58*	61*	-235	37*
Cn1cnc(C(=O)N2CCCC23CCN(C(=O)c2cscn2)C3)c1 (stereo not given)	3	-6	-74	-11
O=C(C1CCCN(S(=O)(=O)N2CCOCC2)C1)N1CCc2ccccc21 (stereo not given)	0	-1	0	-7
CCOC(=O)Cn1c(-c2ccc(Cl)cc2)ccc(C#N)c1=O	30*	16	31*	14
COc1ccc(S(=O)(=O)Nc2ccc(Nc3ccc(-n4cccn4)nn3)cc2)cc1	62*	12	-33	47*
N#Cc1ccccc1Cn1c(=O)n(CCC(=O)NCc2ccc3c(c2)OCO3)c(=O)c2ccccc21	25	4	11	20
SMILES	USP30 inh	USP28 inh	USP8 inh	USP17 block
COc1ccccc1CC(=O)N(C)C(c1ccccc1)c1ccccc1	52*	26	-5	27
CCCC1Cc2c(sc3nc(SCc4ccc(F)cc4)nc(N)c23)CO1 (stereo not given)	0	4	7	0
COc1ccc2cc(CN(CCCO)C(=O)NC3CCCCC3)c(=O)[nH]c2c1	21	13	19	11
Cc1ccc(Cn2c(C(=O)O)c(CNCc3ccco3)c3ccccc32)cc1	-19	13	8	35*
COc1ccc(C2(C(=O)N3CCc4c(c(CO)nn4C)C3)CC2)cc1	-2	-5	2	-1
COc1ccc(Cc2nnc(Nc3ccc(F)cc3)[nH]c2=O)cc1OC	35*	10	18	4
O=C(Nc1ccc(Cl)cc1)C1CCCN(c2ncnc3nc[nH]c23)C1 (stereo not given)	-31	-10	28	39*
O=C(NCCC1=CCCCC1)c1ccc(S(=O)(=O)N2CCOCC2)o1	0	6	0	-8
COc1cc2c(cc1OC)-c1cc(-c3cc(OC)c(OC)c(OC)c3)cn1CC2	-140	-25	36*	-3
COc1ccc(NC(=O)c2cccc(S(=O)(=O)N3CCCc4ccccc43)c2)c(OC)c1	8	-3	-7	-8
COc1ccc(S(=O)(=O)N2CCc3nc4ccccc4n3CC2)cc1	54*	-11	-97	57*
Cc1sc(NC(=O)c2ccc3ccccc3c2)nc1-c1ccc2c(c1)CCN2C(=O)c1ccccc1F	13	5	4	7
Cc1c(C)c2ccc(OCC(=O)N3CCC(Cc4ccccc4)CC3)cc2oc1=O	48*	42*	20	18
COc1ccc(OC)c(NC(=O)c2sccc2Oc2ccc(F)cc2[N+](=O)[O-])c1	30*	10	1	9
CCOC(=O)Cc1ccc(NC(=O)Nc2ccc3snnc3c2)cc1	-21	13	-1	27
O=C(Cn1cc(C(=O)c2ccc(F)cc2)c(=O)c2ccccc21)Nc1ccc2c(c1)OCO2	42*	12	71*	12
COc1ccccc1-c1nc(-c2nnn(-c3ccc(C)cc3)c2C)no1	0	11	11	7
COc1cc(OC)c2cc(C(=O)N[C@@H](Cc3ccccc3)C(=O)O)n(C)c2c1	0	5	58*	36*
O=C(CSc1ccc(-c2ccccc2)nn1)Nc1ccc(F)c([N+](=O)[O-])c1	3	4	5	2
COc1ccccc1CCNCc1c(C(=O)O)c(C)n(-c2ccc(C)cc2)c1C	-9	0	-7	-1
O=C(NCc1ccc(-c2nc3cnccc3o2)cc1)c1ccccc1F	13	19	-3	68*
CC(C)NS(=O)(=O)c1ccc(CCC(=O)Nc2ccc3c(c2)OCCO3)cc1	0	82*	-6	2
CCOc1cccc(C2CC(=O)Nc3c2c(C)nn3-c2nncc(-c3ccccc3)n2)c1 (stereo not given)	22	6	-10	10
COc1cccc(/C=C/C(=O)Nc2ccc(N3CCOCC3)cc2)c1OC	13	60*	23	30*
Fc1ccccc1-c1nnc(SCc2ccccc2)n1Cc1ccccc1	56*	64*	29	48*
SMILES	USP30 inh	USP28 inh	USP8 inh	USP17 block
CCn1nccc1C(C)NC(=O)c1cc(C2CC2)nc2c1c(C)nn2C(C)C (stereo not given)	0	-3	0	0
O=C1C=C(O)c2c(O)cc(O)cc2C1=O	100*	99*	82*	99*
CC(C)C(=O)N1CCc2cc(-c3csc(NC(=O)CN4CCc5ccccc5C4)n3)ccc21	-106	-27	50*	23
CCCN1C(=O)C2C(C(=O)Nc3ccc(Oc4ccccc4)cc3)C3C=CC2(O3)C1C(=O)NC1CCCCC1 (stereo not given)	0	-7	0	0
O=C(O)c1sccc1OCc1ccc(Cl)cc1	4	-1	6	6
Cc1nnc2ccc(-c3noc(COc4ccc(Cl)cc4)n3)cn12	-66	0	-5	-8
COc1ccccc1-c1nc(-c2nnn(Cc3ccc(C)cc3)c2C)no1	30*	72*	5	4
Cc1ncc(-c2nc(-c3ccccc3)cs2)c(=O)n1CC(=O)Nc1ccc(F)cc1F	i	-200	-42	-150
COc1cc(Br)c(CC(=O)OCC(=O)c2cc(C)n(-c3ccc(Cl)cc3)c2C)cc1OC	-59	-10	-7	-28
